NS1 function inh = inhibitors of influenza NS1 protein function; Potency, µM (titrated, usually from 46.1 µM), for the others: at the highest dose activity, positive = more growth; actives 0.4% (n = 270,000); AID 2326; calls by dose curve; further: potency means the concentration at half of the fitted maximal effect; actives are rising curves; nearly all actives have a fitted effect of over 50% in size
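Growth recovery, yeast-based: influenza A NS1 expressed in S. cerevisiae causes slow growth, and suppressors are detected by OD600. The parent strain without NS1 is used as positive control.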
Cycloheximide cs = counter-screen hit for Shiga toxin inhibitors, cycloheximide; max response, %; AID 2314; actives 12% (n = 300,000); cell reporter, cycloheximide protein synthesis inhibition counterscreen; in the data active means max response mostly above about 13%, no sharp cut-off; inactive means mostly below about 14%; further: read at 38.3 µM for the half of the compounds with a filed dose; 0% is about no effect
Pf growth 96h = P. falciparum growth inhibition at 96 hour, primary screen for plastid delayed-death inhibitors; P. falciparum luciferase reporter growth, 96 h; Potency, µM (highest dose often 28.7 µM), without a hit: at the highest dose activity change, negative = inhibition, most hits filed as inhibitors; actives 6.9% (n = 320,000); AID 504834; further: potency means the concentration at half of the fitted maximal effect; on the % scale 0 is the no-effect control and ±100 the full control effect
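96 h incubation, 37 C, 5% CO2, of luciferase-reporter P. falciparum-infected RBCs (2% hematocrit, 0.05% parasitemia final) with test compounds; endpoint luminescence.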
Shiga toxin inh = Shiga toxin inhibition; Vero cells, Shiga toxin protein synthesis inhibition reporter; inhibition, % at 38.7 µM; actives 9.2% (n = 290,000); in the data active means inhibition mostly above about 28%, no sharp cut-off; inactive means mostly below about 43%; further: 0% is about no effect
Pf growth 48h = P. falciparum growth inhibition at 48 hours (one generation); Potency, µM (titrated, usually from 28.7 µM), inactives show at the top dose activity change, negative = inhibition, actives largely listed as inhibitors; actives 5.9% (n = 310,000); P. falciparum luciferase growth in erythrocytes, 48 h; AID 504832; further: potency means the concentration at half of the fitted maximal effect; on the % scale 0 is the no-effect control and ±100 the full control effect
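A one-generation exposure of luciferase-tagged malaria parasites in RPMI 1640/Albumax erythrocyte culture, 37 C and 5% CO2. Inhibition is inferred from decreased luminescence after adding detection reagent.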
SARS PLpro yeast = blocks SARS-CoV papain-like protease in a yeast assay | Potency, µM (highest dose often 32.9 µM), inactives show at the highest dose activity, positive = growth rescue, most hits filed as activators | actives 0.19% (n = 330,000) | S. cerevisiae expressing SARS-CoV PLpro, growth rescue | AID 485353; calls by dose curve; further: potency means the concentration at half of the fitted maximal effect; 0% is about no effect; nearly all actives have a fitted effect of over 55% in size
* marks the source's active call; other numbers are inactive results; i = inactive; ? = inconclusive; · = no result given; + = active, no number; [ ] = remark or other dose. The list is not random: actives were taken first. Their share in the collection is about 21%. Unless noted, the call rests on the fitted dose curve; in most records, active means well fitted inhibition curve with a large enough effect; inconclusive means small, poorly fitted or top-dose-only effect, or another doubt; inactive means no such curve, though single readings can be large or run the other way.

SMILES | NS1 function inh | Cycloheximide cs | Pf growth 96h | Shiga toxin inh | Pf growth 48h | SARS PLpro yeast
O=C(Nc1ccccc1)Nn1cnnc1 | 4% | -4 | -4% | -7 | -2% | -1%
CC1SC(c2ccccc2Cl)NC1=O (stereo not drawn) | 5% | -1 | 12µM* | -17 | · | -6%
CCN1C(=O)[C@H]2[C@@H](c3ccc(C)cc3)N3C(=O)N(c4cccc(C)c4)C(=O)[C@@]3(Cc3ccccc3)[C@H]2C1=O | -22% | -1 | ? | 5 | ? | 9%
O=Cc1cn(Cc2ccc([N+](=O)[O-])cc2)c2ccccc12 | ? | -3 | 8% | -16 | 7% | -8%
CCOC(=O)N1CCC2(CC1)NCCc1c2[nH]c2ccccc12 | -2% | -3 | 14% | 3 | ? | 0%
Cc1ccc(C)c2[nH]c(=O)c(CCNC(=O)c3ccc(S(=O)(=O)N(C)C)cc3)cc12 | -42% | -3 | ? | 11 | ? | 25%
Cc1ccc(SCCC(=O)N2CCC(C)CC2)cc1 | 0% | 34* | i | 73* | 392% | 14%
Cc1cc(C)c(NC(=O)Cn2nnc(C(=O)NCc3ccc4c(c3)OCO4)c2N)c(C)c1 | -8% | 18 | 15µM* | -9 | 20% | 1%
O=C(CNC(=O)c1ccccc1)OCC(=O)c1ccc(Cl)s1 | · | · | 2% | · | -3% | 2%
COc1cc2c(cc1OC)CN(c1nc(CN3CCCCC3)nc3sc4c(c13)CCCC4)CC2 | 7% | -4 | 1.9µM* | -5 | 3.3µM* | 9%
COc1ccc(/C=N/OCC(=O)Nc2nc3ccccc3s2)cc1 | 11% | 34* | 86% | + | 57% | -37%
C=CCC1(CC=C)CCCN1C(=O)CC1C(=O)NCCN1Cc1cccc(OC)c1OC (stereo not drawn) | 2% | 9 | 31% | -4 | ? | -1%
CCOC(=O)c1sc2nc(N3CCOCC3)c3c(c2c1N)CCN(Cc1ccccc1)C3 | 20% | -4 | 9.3µM* | -10 | ? | 1%
O=C(Nc1ccc(Cl)cc1)C1=Cc2ccccc2OC1 | -14% | 83* | -16% | 68* | · | -20%
COc1cccc(OC)c1Nc1nc(C)nc2c1nnn2Cc1ccccc1Cl | 3% | -1 | -1% | 3 | ? | -2%
O=C(NCc1cccs1)c1cc(-c2cccs2)on1 | -8% | 41* | 0% | 87* | 146% | 1%
COc1ccc(S(=O)(=O)NC(C)C(=O)NCc2ccc3c(c2)OCO3)cc1OC (stereo not drawn) | -2% | -6 | 1% | 2 | 1% | 17%
O=C1/C(=C/c2ccco2)SC(=S)N1CC1CCCO1 (stereo not drawn) | 3% | 26* | 16% | 63* | -3% | -1%
Cn1c2ccccc2c(=O)c2c(=O)n(C3CCCCC3)c(-c3ccco3)nc21 | 8% | -5 | 4.1µM* | -5 | 4.7µM* | 11%
C(=N\Nc1nc(Nc2ccccc2)nc(N2CCCCC2)n1)/c1ccco1 | -1% | 28* | ? | 32* | ? | -4%
O=[N+]([O-])c1cccc(-c2nnc(-c3ccccc3)o2)c1 | -5% | 45* | 11% | 67* | 89% | 0%
Cc1ccc(CNC(=O)C23CN(Cc4ccccc4)CC2C(c2cccc([N+](=O)[O-])c2)=NO3)cc1 (stereo not drawn) | ? | 21 | ? | 20 | 10µM* | 3%
O=C(COc1ccc([N+](=O)[O-])cc1)Nc1ccncc1 | · | 6 | ? | 26 | 31%[5.75 µM] | 3%
O=C(c1ccncc1)N1N=C(c2ccc(Cl)cc2)CC1c1ccccc1O (stereo not drawn) | 13% | 45* | ? | 116* | ? | -19%
CC(C)(C)n1nnnc1C(c1cccnc1)N1CCN(c2ccccc2)CC1 (stereo not drawn) | -76% | -1 | -17% | -9 | ? | -23%
SMILES | NS1 function inh | Cycloheximide cs | Pf growth 96h | Shiga toxin inh | Pf growth 48h | SARS PLpro yeast
COc1cc(CCN2C(=O)c3cccc4cccc(c34)C2=O)c(S(=O)(=O)N2CCCCCC2)cc1OC | ? | -3 | 2.3µM* | 5 | ? | 3%
Cc1nn2c(N3CCN(C4CCCC4)CC3)cc(C(C)(C)C)nc2c1-c1ccccc1 | -2% | -6 | · | -6 | 10% | 1%
Cc1cc(C(=O)O)cc(S(=O)(=O)NNC(=O)c2cccs2)c1C | 1% | 1 | 15% | -1 | 8% | -1%
Cc1ccc(-c2nc(-c3cccnc3)no2)c(C)c1 | -67% | 36* | -12% | 108* | ? | -5%
Cc1nc2cc(NC(=O)c3ccc(Cl)cc3)ccc2n1C | ? | 26* | ? | · | 164% | 5%
CC(C)Cn1c(=O)[nH]c(=O)c2c(C(F)(F)F)cc(-c3ccccc3)nc21 | -3% | 0 | 8.3µM* | 3 | ? | -1%
O=C(CSc1cccc2cccnc12)N/N=C/c1ccc(O)cc1 | -2% | -2 | 10% | -13 | -13% | 0%
Cc1ccc(-n2nc(C)c(=O)c(-c3ccccc3)c2NC(=O)c2cccs2)cc1 | -5% | -2 | -16% | 31 | 20% | 0%
CC1SC(c2ccccc2)N(CC(O)c2ccc([N+](=O)[O-])cc2)C1=O (stereo not drawn) | · | -6 | 75% | 22 | 12µM* | 0%
COc1cccc(/C=C/C(=O)Nc2ccc3nc4n(c(=O)c3c2)CCCC4)c1OC | · | 23 | ? | 42* | 2.1µM* | 1%
CC1CCN(Cc2c(C(=O)N/N=C/c3ccc(OC(C)C)cc3)nnn2-c2nonc2N)CC1 | -28% | 5 | -20% | 6 | ? | 2%
O=C(N/N=C/C=C\c1ccccc1[N+](=O)[O-])c1ccccn1 | -21% | 61* | 91% | 75* | 110% | -20%
CCN(CC)S(=O)(=O)c1ccc(C)c(NC(=O)CSc2nc3ccc(C)cc3[nH]2)c1 | -8% | 2 | ? | 15 | ? | 13%
O=C(Oc1cccc2cccnc12)c1ccc(Br)o1 | -22% | -4 | 0%[5.75 µM] | 12 | -2% | 2%
Cc1ccccc1C(=O)Nc1ccccn1 | -4% | 32* | 7% | 57* | 23% | ·
O=C(CSc1cccc[n+]1[O-])CSc1cccc[n+]1[O-] | -48% | 7 | 0.19µM* | -8 | 9.3µM* | -5%
COc1cc(NC(=O)C2CCN(S(=O)(=O)c3cccc4nonc34)CC2)cc(OC)c1 | 15% | -5 | 41% | -5 | ? | 2%
O=c1nc2sc3ccccc3n2c(=O)n1-c1ccc(Cl)cc1 | -2% | 29* | 0% | 22 | ? | 2%
CCC12C(=O)C(CC)(C(c3ccccc3)=C1c1ccccc1)[C@@H]1C(=O)N(c3ccccc3)C(=O)C12 (stereo partly drawn) | 24% | -1 | ? | -6 | 2.1µM* | -21%
Cc1ccc2nc(-c3ccccn3)oc2c1 | -14% | 30 | · | 31 | 173% | -7%
CCN(C(=O)c1ccc(C)c(Br)c1)c1ccccc1 | · | -3 | 23% | 4 | -3%[5.75 µM] | 6%
COC(=O)C1=C(C)NC(C)=C(C(=O)OCC(C)C)C1c1ccccc1[N+](=O)[O-] (stereo not drawn) | · | · | 2.4µM* | · | 7.6µM* | ·
O=S(=O)(c1ccc(Br)cc1)N1CCN(c2ccccc2)CC1 | 1% | -1 | -17% | 17 | 10µM* | -3%
CCC(C)c1ccc(OCC(=O)Nc2ccc(CN3CCOCC3)cc2)cc1 (stereo not drawn) | -32% | 11 | -1% | -5 | -19% | -9%
O=C(Cc1ccccc1)OCCN1CCOCC1 | 11% | 1 | ? | -3 | 7% | 22%
